“And” between values parts separate entries of the source, which are not always exact repeats. Identical values can stand only once. More than one record can exist for a structure, and the calls need not agree. The source made the active and inactive calls. Unless noted, the call rests on the fitted dose curve; in most records, active means well fitted curve in the direction sought with a large enough effect in the repeat runs; inconclusive means weak or mixed curves; inactive means no such curve, though single readings can be large; an effect the other way counts as inactive or inconclusive.

Among the data in PubChem BioAssay (Tox21) are Potency and activity change, negative = inhibition values, retold here.

A short description of experiment [1]: qHTS assay to identify small molecule antagonists of the thyroid receptor (TR) signaling pathway (AID 743065). Further: nearly all actives have a fitted effect of over 55% in size. Further: potency means the concentration at half of the fitted maximal effect. The method in brief:
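Antagonism measured as loss of luciferase signal in GH3 cells stably carrying a TRE-luciferase reporter, co-treated with compound and T3 (1 nM final) for 23.5 h at 37 C. Viability was read in the same well by CellTiter-Fluor.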
(Quantitative high-throughput screening tests each substance at several concentrations.)

For experiment [2], the system named is thyroid hormone receptor (rat, GH3 cells). The experiment in a line: qHTS assay to identify small molecule agonists of the thyroid receptor (TR) signaling pathway (AID 743066; calls by dose curve).
Experiment [3] addresses Estrogen receptor (Homo sapiens) (UniProt P03372). Nature of the experiment: qHTS assay to identify small molecule antagonists of the estrogen receptor alpha (ER-alpha) signaling pathway (AID 743069; active means well fitted curve in the direction sought with a large enough effect in the signal ratio in the repeat runs, not every such curve was filed as active; inconclusive means weak or mixed curves, or effect the other way; inactive means no such curve, though single readings can be large or run the other way; the % refers to the signal ratio; further: potency means the concentration at half of the fitted maximal effect). In outline:
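Antagonist mode: compounds in DMSO were co-added with 17beta-estradiol to ER-alpha-bla HEK293 cells (2% charcoal-stripped serum) and left 18 h at 37C. Reporter inhibition was measured as FRET fluorescence after 2 h LiveBLAzer substrate at room temperature.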

Experiment [4] can be described thus: qHTS assay to identify small molecule antagonists of the estrogen receptor alpha (ER-alpha) signaling pathway - cell viability counter screen (AID 743074; calls by dose curve;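 further: HEK293 cells carrying ER-alpha-UAS-bla reporter stimulated with 17beta-estradiol; nearly all actives have a fitted effect of over 45% in size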; further: potency means the concentration at half of the fitted maximal effect).
The target in experiment [5] is Estrogen receptor (Homo sapiens) (UniProt P03372). The experiment in a line: qHTS assay to identify small molecule agonists of the estrogen receptor alpha (ER-alpha) signaling pathway (AID 743075; calls by dose curve;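 further: HEK293 GripTite cells with ER-alpha and UAS-driven beta-lactamase reporter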; further: potency means the concentration at half of the fitted maximal effect).
Experiment [6] shares this target. Nature of the experiment: qHTS assay to identify small molecule agonists of the estrogen receptor alpha (ER-alpha) signaling pathway using the BG1 cell line (AID 743079). Further: nearly all actives have a fitted effect of over 20% in size. Further: potency means the concentration at half of the fitted maximal effect.
A short description of experiment [7]: qHTS assay to identify small molecule antagonists of the estrogen receptor alpha (ER-alpha) signaling pathway using the BG1 cell line - cell viability counter screen (AID 743081).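 Further: compound given together with 17beta-estradiol as the ER stimulus; nearly all actives have a fitted effect of over 45% in size.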 Further: potency means the concentration at half of the fitted maximal effect.
For a further experiment, the target named is Aromatase (Homo sapiens) (UniProt P11511). The experiment in a line: qHTS assay to identify aromatase inhibitors (AID 743083). Further: nearly all actives have a fitted effect of over 55% in size. Further: potency means the concentration at half of the fitted maximal effect.
A short description of experiment [8]: qHTS assay to identify aromatase inhibitors - cell viability counter screen (AID 743084).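 Further: cells stimulated with testosterone during compound exposure; nearly all actives have a fitted effect of over 55% in size.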 Further: potency means the concentration at half of the fitted maximal effect.
Experiment [9] is described as follows: qHTS assay to identify small molecule antagonists of the estrogen receptor alpha (ER-alpha) signaling pathway using the BG1 cell line (AID 743080; calls by dose curve;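 further: BG1 cells stimulated with 17beta-estradiol alongside compound; nearly all actives have a fitted effect of over 25% in size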; further: potency means the concentration at half of the fitted maximal effect). Conditions: BG1Luc4E2 ERE-luciferase antagonist mode, luminescence; activity change, negative = inhibition: at 70.3 µM (top of the series). In outline: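 Readout is ONE-Glo luminescence, taken 30 min at room temperature after reagent addition, preceded by a CellTiter-Fluor viability read; BG1-Luc-4E2 cells had received compound and 17beta-estradiol for 21.5 h at 37 C.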
On the % scale 0 is the no-effect control and ±100 the full control effect.

Chain of Aromatase (Homo sapiens) (P11511 whole entry, looked up): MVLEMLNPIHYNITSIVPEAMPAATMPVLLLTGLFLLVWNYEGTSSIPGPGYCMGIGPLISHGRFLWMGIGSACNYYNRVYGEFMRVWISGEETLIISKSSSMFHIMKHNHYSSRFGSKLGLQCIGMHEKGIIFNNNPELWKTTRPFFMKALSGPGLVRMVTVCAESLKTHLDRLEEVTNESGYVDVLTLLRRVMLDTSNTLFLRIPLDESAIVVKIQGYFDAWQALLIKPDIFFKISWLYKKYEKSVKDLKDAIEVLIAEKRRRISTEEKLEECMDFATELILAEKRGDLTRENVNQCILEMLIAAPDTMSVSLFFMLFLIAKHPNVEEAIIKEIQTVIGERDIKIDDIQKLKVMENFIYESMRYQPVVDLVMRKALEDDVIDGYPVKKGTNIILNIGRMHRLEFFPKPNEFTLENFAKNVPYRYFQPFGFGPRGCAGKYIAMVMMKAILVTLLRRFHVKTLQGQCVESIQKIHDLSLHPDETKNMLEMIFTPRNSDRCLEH
Chain of Estrogen receptor (Homo sapiens) (P03372 whole entry, looked up): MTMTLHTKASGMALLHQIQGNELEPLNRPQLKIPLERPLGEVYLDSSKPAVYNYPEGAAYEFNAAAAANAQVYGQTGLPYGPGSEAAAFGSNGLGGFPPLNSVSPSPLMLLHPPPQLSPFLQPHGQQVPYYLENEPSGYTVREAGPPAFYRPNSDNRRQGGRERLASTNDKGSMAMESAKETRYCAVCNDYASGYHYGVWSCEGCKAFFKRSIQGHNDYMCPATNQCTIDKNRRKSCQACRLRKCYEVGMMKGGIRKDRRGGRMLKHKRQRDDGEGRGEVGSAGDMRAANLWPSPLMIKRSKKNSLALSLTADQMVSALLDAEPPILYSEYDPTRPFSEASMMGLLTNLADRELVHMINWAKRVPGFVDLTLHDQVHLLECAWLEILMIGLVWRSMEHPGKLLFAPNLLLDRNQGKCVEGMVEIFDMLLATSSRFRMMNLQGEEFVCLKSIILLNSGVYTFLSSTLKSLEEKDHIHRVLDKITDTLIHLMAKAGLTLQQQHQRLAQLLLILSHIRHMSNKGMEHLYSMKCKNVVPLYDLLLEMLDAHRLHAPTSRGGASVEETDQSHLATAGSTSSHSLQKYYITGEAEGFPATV

Consider `Nc1c2c(nc3ccccc13)CCCC2`, for which the Potency result in experiment [1], in experiment [2], in experiment [3], in experiment [4], in [5] and in [7] was “inactive” throughout. The Potency entry (in the experiment with Aromatase (Homo sapiens); in experiment [8]) was “inactive” each time. For the same compound, the Potency entry in experiment [6] is “inactive and 24.3 µM (active)”.
Consider `CN(C)C(=O)Nc1ccc(Cl)c(Cl)c1`, for which the Potency entry in experiment [1], in [2], in [3], in experiment [4], in [5] and in experiment [6] was “inactive” in each case. Also, the Potency result (in experiment [9]; in experiment [7]; in the experiment with Aromatase (Homo sapiens); in [8]) was “inactive” each time.
With `NC1CCCCC1`, the Potency result in experiment [1], in experiment [2], in [3], in experiment [4], in experiment [5] and in experiment [6] was “inactive” throughout. For the same compound, the Potency result (in experiment [9]; in [7]; with Aromatase (Homo sapiens); in experiment [8]) was “inactive” throughout.
As for `CC(C)C(=O)Nc1ccc([N+](=O)[O-])c(C(F)(F)F)c1`, the Potency in [1] was 62.9 µM (active); in experiment [3], “inactive and 49 µM [inhibitor] (active)”; in [9], 29.8 µM (active) and 49.9 µM (active); with Aromatase (Homo sapiens) it was “inactive and 62.9 µM (active)”. Besides, the Potency result in [2], in experiment [4], in experiment [5], in experiment [7] and in experiment [8] was “inactive” throughout.
As to `CCCCC1(COC(=O)CCC(=O)O)C(=O)N(c2ccccc2)N(c2ccccc2)C1=O`, the Potency entry in [1], in [2], in [3], in experiment [4], in experiment [5] and in experiment [6] was “inactive” in each case. The Potency entry (in experiment [9]; in experiment [7]; in the experiment with Aromatase (Homo sapiens); in experiment [8]) was “inactive” throughout.
Turning to `CCCCCCCCCCCCCCCC[N+](C)(C)Cc1ccccc1`, the Potency in [1] is 11.9 µM (active) and 8.91 µM (active) and 22.1 µM (active); in experiment [4], 19 µM (active) and 25.3 µM (active) and 31.4 µM (active); with Aromatase (Homo sapiens), 26.6 µM (active) and 50.1 µM (active) and 27.8 µM (active); in [8], 26.6 µM (active) and 49.4 µM (active). Moreover, the Potency entry in [2], in experiment [5] and in experiment [7] was “inactive” throughout. For the same compound, the activity change, negative = inhibition in [9] was -23.2% (active).
As for `CCCc1cc(=O)[nH]c(=S)[nH]1`, the Potency entry in [1], in [2], in experiment [3], in [4], in experiment [5] and in experiment [9] was “inactive” throughout. Further, the Potency result (in experiment [7]; with Aromatase (Homo sapiens); in experiment [8]) was “inactive” throughout. Further, the Potency in [6] was 26.6 µM (active) and inactive.
Take `Cc1cccc(C)c1`: the Potency result in experiment [1], in experiment [2], in experiment [3], in experiment [4], in [9] and in experiment [7] was “inactive” each time. Moreover, the Potency result (with Aromatase (Homo sapiens); in experiment [8]) was “inactive” each time. The Potency entry in experiment [5] is “inactive and 1.34 µM [inconclusive] (active)”; in [6], “inactive and 26.5 µM (active)”.
In the case of `COc1ccc(C(Cl)=C(c2ccc(OC)cc2)c2ccc(OC)cc2)cc1`, the Potency is 11.9 µM (active) and 6.08 µM (active) and 7.7 µM (active) in experiment [1]; 1.51 µM [inconclusive] (active) and 1.54 µM [inconclusive] (active) and 1.23 µM [inconclusive] (active) in [3]; 18.8 µM (active) and 12.1 µM (active) and 9.69 µM (active) in experiment [9]; 8.59 µM (active) and 12.2 µM (active) with Aromatase (Homo sapiens). Moreover, the Potency result in experiment [2], in experiment [4], in experiment [5], in [6], in [7] and in experiment [8] was “inactive” each time.
`CCN(CC)C(=O)c1cccc(C)c1`: the Potency result in experiment [1], in [2], in experiment [3], in experiment [4], in experiment [9] and in experiment [7] was “inactive” each time. The Potency result (with Aromatase (Homo sapiens); in experiment [8]) was “inactive” throughout. The Potency was 21.3 µM [inconclusive] (active) and inactive in experiment [5]; 2.66 µM (active) and inactive in [6].
As for `NS(=O)(=O)c1cc2c(cc1Cl)NCNS2(=O)=O`, the Potency entry in experiment [1], in experiment [2], in [3], in experiment [4], in experiment [5] and in experiment [6] was “inactive” throughout. Also, the Potency result (in experiment [9]; in experiment [7]; with Aromatase (Homo sapiens); in experiment [8]) was “inactive” in each case.
On to `CCc1nc(N)nc(N)c1-c1ccc(Cl)cc1`, for which the Potency in [1] is 10.6 µM (active) and 6.21 µM (active) and 9.69 µM (active); in [4], 7.02 µM (active); in [9] it was 23.7 µM (active); in the experiment with Aromatase (Homo sapiens) it was “inactive and 55.3 µM (active)”. Moreover, the Potency result in experiment [2], in experiment [3], in [5], in [7] and in experiment [8] was “inactive” throughout.
On to `O=C(Nc1ncc([N+](=O)[O-])s1)c1cccs1`, for which the Potency in experiment [1] is 21.1 µM (active). In addition, the Potency entry (in [2]; in [3]; in experiment [5]; with Aromatase (Homo sapiens)) was “inactive” throughout.
Consider `C=C(C)C(=O)OCC(C)O` (centres undefined), for which the Potency entry in experiment [1], in experiment [2], in experiment [3], in experiment [4], in experiment [5] and in experiment [6] was “inactive” each time. The Potency result (in [9]; in experiment [7]; with Aromatase (Homo sapiens); in experiment [8]) was “inactive” throughout.
With `O=C1OC2(c3ccccc31)c1cc(Br)c(O)c(Br)c1Oc1c2cc(Br)c(O)c1Br`, the Potency entry in experiment [1], in experiment [2], in [4], in experiment [5], in experiment [6] and in experiment [9] was “inactive” each time. The Potency result with Aromatase (Homo sapiens) was “inactive”. Moreover, the Potency in [7] was 11.9 µM (active) and 3.91 µM (active) and 8.88 µM (active); in [8], 9.44 µM (active) and 2.2 µM (active) and 4.45 µM (active).
`Cc1ncc([N+](=O)[O-])n1CCO`: the Potency result in experiment [1], in experiment [2], in experiment [3], in experiment [4], in experiment [5] and in [6] was “inactive” each time. The Potency result (in [9]; in experiment [7]; in the experiment with Aromatase (Homo sapiens); in experiment [8]) was “inactive” throughout.
